Source: PubChem (Johns Hopkins Ion Channel Center)
An excerpt weighted towards active compounds, which were near 1.6% of everything screened.
KCNQ2 block – KCNQ2 (rat) channel inhibition; AID 2156; CHO-K1 KCNQ2, FluxOR thallium flux, 20 min; stronger effect = lower value; B-score at 10 µM; hit rate 1.1% among 310,000;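 active means fluorescence ratio B-score at most minus 3 library SDs, with starting brightness B-score within 2 library SDs, cut at about -5.5 in these data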
Target sequence (O88943 whole entry, looked up): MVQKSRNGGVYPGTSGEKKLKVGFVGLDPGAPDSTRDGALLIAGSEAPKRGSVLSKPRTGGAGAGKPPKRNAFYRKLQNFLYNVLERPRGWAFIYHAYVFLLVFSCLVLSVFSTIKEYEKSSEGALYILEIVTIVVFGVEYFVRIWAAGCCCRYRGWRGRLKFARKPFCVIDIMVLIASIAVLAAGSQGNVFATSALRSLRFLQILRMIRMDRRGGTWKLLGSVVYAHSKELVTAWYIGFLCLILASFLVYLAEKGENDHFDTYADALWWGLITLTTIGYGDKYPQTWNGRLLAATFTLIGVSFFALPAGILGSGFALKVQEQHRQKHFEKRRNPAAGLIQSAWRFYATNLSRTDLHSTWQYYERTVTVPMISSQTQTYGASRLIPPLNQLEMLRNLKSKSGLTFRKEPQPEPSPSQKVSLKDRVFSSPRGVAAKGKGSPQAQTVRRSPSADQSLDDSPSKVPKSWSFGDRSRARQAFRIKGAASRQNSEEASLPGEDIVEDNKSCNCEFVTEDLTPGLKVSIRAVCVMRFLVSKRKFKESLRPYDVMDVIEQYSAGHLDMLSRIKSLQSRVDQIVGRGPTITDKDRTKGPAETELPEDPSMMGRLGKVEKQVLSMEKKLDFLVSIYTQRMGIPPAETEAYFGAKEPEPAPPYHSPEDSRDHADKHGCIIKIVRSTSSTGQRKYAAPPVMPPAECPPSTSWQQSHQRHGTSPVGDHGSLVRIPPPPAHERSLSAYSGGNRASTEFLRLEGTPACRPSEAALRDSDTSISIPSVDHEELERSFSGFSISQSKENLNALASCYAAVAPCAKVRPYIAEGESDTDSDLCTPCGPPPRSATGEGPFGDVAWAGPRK
KCNQ2 pot – enhances the rat KCNQ2 potassium channel; CHO-K1 KCNQ2, FluxOR thallium flux fluorescence; stronger effect = higher value; B-score at 10 µM; hit rate 0.54% among 310,000; AID 2239;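 active means fluorescence ratio B-score at least 3 SD of library B-scores, with initial fluorescence B-score within 3 of them, cut at about 5.3 in these data; same plate scores as AID 2156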;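 further: B-score of peak minus minimum over baseline fluorescence ratio after K+ and Tl+ stimulus; positive B-score means potentiation of KCNQ2 with more thallium influx and brighter signal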
* hit, by the source's call; i = inactive; . = no result shown.

SMILES	KCNQ2 block	KCNQ2 pot
S=C(Nc1ccccc1Cl)N1CCCCCC1	i	0.14
Cc1cccc(CSCCNC(=O)COc2ccc(Cl)cc2)c1	i	.
Cc1ccc(S(=O)(=O)/N=C(\Sc2ccccc2)c2ccccc2)cc1	i	.
CC(C)C(=O)N1CCN(c2ccccc2NC(=S)NC(=O)c2ccco2)CC1	i	0.68
Cc1ccccc1NC(=O)CC(O)(C(F)(F)F)C(F)(F)F	i	0.22
O=C(N/N=C/c1ccc(OC(=O)c2ccco2)cc1)c1ccc[n+]([O-])c1	i	.
CCCCOc1ccc(S(=O)(=O)N2CCN(c3ccc(N4CCN(CC)CC4)nn3)CC2)cc1	i	.
COc1cccc(/C=N/n2c(=S)n(C)c3cc(C)c(C)cc32)c1OC	-6.1*	-6.1
CCCOc1cccc(C(=O)NCCNC(=O)c2cnccn2)c1	i	.
Cc1cc(Oc2ccccc2)nc(SCC(=O)Nc2ccccc2)n1	i	.
Cc1cc(C)nc(/N=C(/NC(=O)Nc2cccc(Cl)c2)Nc2ccccc2)n1	-5.8*	-5.8
CC(NC(=O)Nc1ccc(Cl)cc1)C1CCCO1 (centres undefined)	i	.
O=C(Cc1ccc(Cl)cc1)NNC(=O)C1CC=CCC1C(=O)O (centres undefined)	i	.
Cc1ccccc1OCc1nnc(SCC(=O)NCc2ccccc2)n1C	i	.
CCOC(=O)c1c(-n2c(C)cc(C=O)c2C)sc2c1CCCC2	-6.1*	-6.1
Cc1ccc(C(=O)Nc2cc(C)nn2CCC#N)cc1	i	.
CCc1ccc(-n2cnc3cc(C(=O)NCC(OC)OC)ccc32)cc1	i	1.2
Cc1cc(C)n(C(C)CNC(=O)c2ccc3c(c2)OCO3)n1 (centres undefined)	i	.
Cc1cc(C(=O)OC(C(=O)Nc2ccc(C)c(Cl)c2)c2ccccc2)c(C)o1 (centres undefined)	-5.8*	-5.8
COc1cccc(C(=O)Nc2nnc(SCC(=O)Nc3ccc(NC(C)=O)cc3)s2)c1	i	0.52
O=C(Cn1c(=O)n(CC(=O)NCc2ccccc2)c2ccccc21)NCc1ccccc1	i	.
Cc1ccc(SCc2ccc(C(=O)Nc3cccc([N+](=O)[O-])c3C)cc2)cc1	-5.6*	-5.6
O=C(/C=C/c1ccccc1)NCc1ccc2c(c1)OCO2	i	2
Cc1cccc(C)c1NC(=O)c1sccc1SCc1cccc(C(F)(F)F)c1	i	.
C/C(=N\Nc1nc(N2CCCCC2)nc(N2CCOCC2)n1)c1cccs1	-7.6*	-7.6
SMILES	KCNQ2 block	KCNQ2 pot
NS(=O)(=O)c1ccc(-n2nncc2-c2ccco2)cc1	i	1.3
CCN1N=C(c2ccccc2)Cn2c1nc1ccccc12	i	1.3
COCCCN(Cc1ccco1)C(=O)c1cc2c(s1)-c1ccc(Cl)cc1S(=O)(=O)C2	i	.
CCCn1c(O)c(N=NC(=O)c2ccco2)c2ccccc21	i	11*
Cc1ccnc(OC(C(=O)O)C(OCc2ccccc2)(c2ccccc2)c2ccc(C(F)(F)F)cc2)n1 (centres undefined)	-6.1*	-6.1
Cc1ccc(C(=O)Nc2ccccc2Cl)cc1	i	0.08
CCN(CC)CC(=O)N1CCCC(N2CCN(c3cccc(C(F)(F)F)c3)CC2)C1 (centres undefined)	i	0.82
O=C(CCN1CCc2ccccc2CC1)c1ccc2c(c1)OCCO2	-5.8*	-5.8
Cc1csc(NC(=O)c2cc3c(s2)CCCCC3)n1	i	1.3
COc1ccccc1CNC(=O)C(=O)NCC(c1ccco1)N1CCOCC1 (centres undefined)	i	0.95
CC1(C)CN=C(N(Cc2ccccc2)C(=O)Nc2ccccc2)S1	-6.4*	-6.4
COc1ccc(C(=O)Nc2ccccc2C(=O)NCC2CCCO2)cc1 (centres undefined)	i	2.1
O=C(CSc1nc2ccccc2s1)NC1CCCc2ccccc21 (centres undefined)	i	.
O=C(Nc1ccncc1)C1CC1c1ccccc1 (centres undefined)	i	0.89
OC(COc1ccc(Cl)cc1)CN1CCC(Cc2ccccc2)CC1 (centres undefined)	i	.
CN1CCN(c2ccccc2NC(=O)Cc2ccc(Cl)cc2)CC1	i	1.9
O=C(OCN1C(=O)c2ccccc2C1=O)c1ccc(Cl)nc1	i	.
CC1Cc2ccccc2N1C(=S)NC(=O)c1cccc(Br)c1 (centres undefined)	i	28*
Cc1cc(C)c(NC(=O)Cn2nnc(C(=O)Nc3ccc(F)cc3F)c2N)c(C)c1	i	0.51
COc1ccc(CN(C)C(=O)c2sccc2-c2ccccc2)c(OC)c1	i	.
CCN(C(=S)NC(=O)c1ccccc1Br)C1CCCCC1	i	12*
Cc1ccc2cc(C(c3nnnn3C3CCCC3)N(Cc3ccccc3)Cc3ccco3)c(=O)[nH]c2c1 (centres undefined)	i	.
CN(C(=O)c1ccc(COc2ccccc2Br)o1)c1ccccc1	-6.2*	-6.2
O=C(COC(=O)c1cccc(S(=O)(=O)N2CCCC2)c1)Nc1ccccc1	i	1.6
CN(C)CCNC(C(=O)Nc1cc(Cl)cc(Cl)c1)c1ccccc1 (centres undefined)	i	.
SMILES	KCNQ2 block	KCNQ2 pot
Cc1nn(C(C)(C)C)c(OC(=O)C2CCCC2)c1S(=O)(=O)c1ccccc1	-6*	-6
CN(CC(=O)Nc1ccc(Cl)cc1)C(=O)c1cc(-c2cccs2)nn1-c1ccccc1	-7.6*	-7.6
COc1ccc(CCN2CC(C(=O)N(C)CCOc3ccccc3)CCC2=O)cc1 (centres undefined)	i	.
C=CCn1c(O)c(N=NC(=S)Nc2ccc(OC)cc2)c2ccccc21	i	4
CC(C)OC(=O)c1c(NC(=O)c2ccco2)sc2c1CCCCC2	-6.3*	-6.3
Cc1ccc(S(=O)(=O)N2CCOC2CNC(=O)C(=O)NCc2ccc(Cl)cc2)cc1 (centres undefined)	i	.
CCC(C)Sc1cc(-c2nc3ccccn3c2NC2CCCCC2)ccc1OC (centres undefined)	i	0.01
CCOC(=O)N1CCN(S(=O)(=O)N2CCCC(C(=O)NCCc3ccc(OCC)c(OCC)c3)C2)CC1 (centres undefined)	i	1.9
COc1ccc(/C=C2\Sc3ccc(C(=O)NCCN4CCCCCC4)cc3N(C)C2=O)cc1	-6.4*	-6.4
Cc1cc(C)c(S(=O)(=O)Cc2ccccc2)c(OC(C)C)n1	i	.
CN1CCN(C2Cc3cc(Cl)ccc3Sc3cc(F)ccc32)CC1 (centres undefined)	-6.9*	-6.9
CCn1cc(C(=O)N2CCCC(N3CCN(c4ccccc4C)CC3)C2)cn1 (centres undefined)	i	0.73
COc1ccc(-c2c[n+](CC(=O)OC3CC(C)CCC3C(C)C)c3n2CCC3)cc1 (centres undefined)	i	0.47
COc1ccc(CCCC(=O)N/N=C/c2ccccc2OC)cc1	i	.
COc1ccc(-c2cn3nc(SCC(=O)NC4CCCCC4)ccc3n2)cc1	i	.
Cc1ccc(-c2cc(C(=O)N3CCOCC3)c3ccccc3n2)cc1	i	.
COc1ccc(-c2csc(N(Cc3ccco3)C(=O)c3cccs3)n2)cc1	-6*	-6
CCc1nc(N2CCCCC2C(=O)O)c2oc3ccccc3c2n1 (centres undefined)	i	1.4
COc1cc(C2C3C(=O)N(Cc4ccccc4)C(=O)C3ON2c2ccccc2)cc(OC)c1OC (centres undefined)	-6.4*	-6.4
